# KB-3-1 cytotox – kills parental KB-3-1 adenocarcinoma cells. KB-3-1 viability, CellTiter-Glo ATP luminescence, 72 h. AID 1347075. 400,000 compounds, 1.4% hits. Potency, µM (doses to about 46.1 µM), actives largely listed as cytotoxic; also: % is scaled to controls: 0 for no effect and ±100 for the full control effect; nearly all actives have a fitted effect of over 60% in size
#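 Multi-concentration cytotoxicity screen in KB-3-1 cells grown in DMEM lacking phenol red with 10% FBS. After 72 h at 37 °C with compound, ATP-dependent luminescence was recorded.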
# SW480 rereplic – inducers of DNA re-replication in SW480 colon cancer cells | SW480 DNA re-replication, Hoechst DNA content imaging, 48 h | Potency, µM (highest dose often 46.1 µM), for inactives: at the highest dose re-replication activation, hits mostly activators | 340,000 compounds, 1.8% hits; also: % of control where 0% means no effect; nearly all actives have a fitted effect of over 55% in size
#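 Image-based read-out: total Hoechst fluorescence of nuclei (405 nm excitation, 500-530 nm emission), with hits raising the fraction of high-intensity nuclei. SW480 colon cells incubated 48 hr with compounds at 37 C.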
# MCF10A rereplic – DNA re-replication induction in MCF 10a cells. MCF 10A DNA re-replication, Hoechst nuclear intensity, 48 h. Potency, µM (doses to about 46.1 µM), inactives show top-dose activity, positive = re-replication, hits mostly activators. 350,000 compounds, 2.9% hits; also: % of control where 0% means no effect; nearly all actives have a fitted effect of over 50% in size
# TSG101-PTAP inh – blocks PTAP/TSG101 interaction to inhibit HIV-1 budding. Q99816. Fluorescence polarization, FITC-PTAP peptide / Tsg101 binding. Potency, µM (series often up to 115 µM), for the others: top-dose activity change, negative = inhibition, hits mostly inhibitors. 340,000 tested, under 10 active. AID 493005; active = well fitted inhibition curve with a large enough effect in the main read-out, with a control signal flat, not every such curve was filed as active; inconclusive = small, poorly fitted or top-dose-only effect, or effect the other way, or a change in a side signal; inactive = no such curve, though single readings can be large or run the other way; also: % of control where 0% means no effect
# Target sequence (Q99816 whole entry, looked up): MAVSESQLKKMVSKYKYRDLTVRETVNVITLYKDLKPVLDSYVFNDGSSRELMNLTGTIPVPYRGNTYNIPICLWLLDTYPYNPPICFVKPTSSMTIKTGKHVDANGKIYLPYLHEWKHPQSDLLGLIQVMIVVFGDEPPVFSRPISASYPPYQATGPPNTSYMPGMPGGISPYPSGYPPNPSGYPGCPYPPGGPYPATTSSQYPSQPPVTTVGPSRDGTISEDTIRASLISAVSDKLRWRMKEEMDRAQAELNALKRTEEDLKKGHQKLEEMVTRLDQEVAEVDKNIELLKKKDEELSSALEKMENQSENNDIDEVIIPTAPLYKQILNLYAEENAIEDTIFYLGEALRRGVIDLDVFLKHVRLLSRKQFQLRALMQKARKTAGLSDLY
#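 Tsg101 binding domain (10 uM final) was mixed with compound and a FITC-labeled PTAP peptide (50 nM final) in HEPES pH 7.5 buffer with NaCl, Tween 20, EDTA and TCEP; fluorescence polarization was read after 20 min at r.t.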
# PINK1 modulator – modulators of PINK1 expression; PINK1 immunofluorescence, high-content cytometry, 24 h; Potency, µM (doses to about 76.6 µM), for the others: at the top dose activation (PINK1 increase), usual class: activators; 410,000 compounds, 0.2% hits; AID 624263; active = well fitted activation curve with a large enough effect; inconclusive = small, poorly fitted or top-dose-only effect; cell line not stated here; also: % of control where 0% means no effect; nearly all actives have a fitted effect of over 65% in size
#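 Stable cell line, 250 cells/well, 12 h attachment; compounds pinned at 5 concentrations, 24 h; CCCP control. Fixed with nuclear dye, primary antibodies 12 h at 10 degrees C, secondary plus cell stain; laser-scanning cytometer read.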
# KB-V1 MDR tox – KB-V1 MDR subline cytotoxicity | 400,000 compounds, 3.4% hits | AID 1347076 | KB-V1 MDR cells viability, CellTiter-Glo, 72 h | Potency, µM (series often up to 46.1 µM), most hits filed as cytotoxic; also: % is scaled to controls: 0 for no effect and ±100 for the full control effect; nearly all actives have a fitted effect of over 60% in size
#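 KB-V1, DMEM (no phenol red) + 10% FBS; cpd pin-transferred, titration series; 72 h, 37 degrees C; CellTiter-Glo, luminescence. Data normalized, curve-fit.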
# Numbers without * were called inactive; i = inactive; ? = inconclusive; / = no result given; [ ] = remark or other dose. This is a sample that favours compounds with a hit; in the whole collection about 6.8% have one here. Unless noted, calls follow the shape of the dose curve; as a rule, active = well fitted curve in the direction sought with a large enough effect; inconclusive = small, poorly fitted or top-dose-only effect, or another doubt; inactive = no such curve, though single readings can be large; an effect the other way counts as inactive or inconclusive. Potency is read from the fitted curve at half-maximal effect.
SMILES,KB-3-1 cytotox,SW480 rereplic,MCF10A rereplic,TSG101-PTAP inh,PINK1 modulator,KB-V1 MDR tox
O=[N+]([O-])/C=C/c1cn(Cc2ccccc2)c2ccccc12,?,?,?,-6%,1%,?
S=C(Nc1ccccc1)N1CCn2cccc2C1c1cccnc1 (stereo not drawn),i,-8%,-5%,-1%,-1%,16µM*
CN(C)c1nc(C(=O)NN)nc(N(C)C)n1,i,16%,3.7µM*,-3%,-1%[38.3 µM],i
S=c1nc[nH]c2c1ncn2-c1ccc(Cl)cc1,?,-4%,-1%,2%,-1%,10µM*
COC(=O)c1c(NC(=O)/C(C#N)=C/c2ccc(OC)cc2)sc2c1CCC2,/,/,/,/,13%,/
CN(C)C(=O)CCC(=O)NCC1Cc2cccc(-c3ccccc3C(F)(F)F)c2O1 (stereo not drawn),/,/,/,/,0%,/
CC(C)Cn1c(=O)c(C(=O)N/N=C/c2cccc(F)c2)c(O)c2ccccc21,12µM*,1%,2%,-5%,-1%,2.9µM*
COc1ccc(S(=O)(=O)Nc2cc3c4c(oc3c3ccccc23)CCCC4=O)cc1,7.3µM*,?,?,-3%,0%,5.2µM*
CN(C)S(=O)(=O)c1ccc(Cl)c(NC(=O)CSc2nc3c(cc2C#N)C(=O)CCC3)c1,i,2.6µM*,?,0%,6%,10µM*
O=C(CCS(=O)(=O)Cc1ccccc1)N1CCN(Cc2ccccc2)CC1,i,-6%,10µM*,-8%,/,?
COc1ccc2cc(CNCc3ccccc3C(F)(F)F)c(N3CCCC(CO)C3)nc2c1 (stereo not drawn),/,/,/,/,0%,/
Fc1ccc(/C=N/NC2=Nc3cccc4cccc2c34)cc1,i,3%,16µM*,9%,?,?
O=C1NC(Cc2c[nH]c3ccccc23)C(=O)N1Cc1ccc(CN2C(=O)NC(Cc3c[nH]c4ccccc34)C2=O)cc1 (stereo not drawn),i,27%,21µM*,-8%,0%,i
Cc1sc2ncnc(N3CCC(C(=O)Nc4ccc(Cl)cc4Cl)CC3)c2c1C,i,?,?,4%,-1%,i
O=C(Nc1ccccc1N1CCCCC1)c1ccc(F)c(S(=O)(=O)N2CCOCC2)c1,?,-23%,10%,-1%,0%,i
CC(C)(C)C(=O)Nc1ccccc1N1CCN(c2ccc(F)cc2)CC1,i,0%,21µM*,1%,1%,?
CCn1c(=O)c(C(=O)NNC(=O)c2ccc(Cl)cc2Cl)c(O)c2ccccc21,i,?,?,-4%,2%,?
COc1ccc(OCC(O)CN2CCC(CN3C(=O)c4cccc5cccc(c45)C3=O)CC2)cc1 (stereo not drawn),i,?,12%,1%,5%,i
C/C=C(\C)NNC(=O)Cc1ccc(OC)cc1,i,/,/,/,0%,i
Cc1cccc(NC(=O)Cn2cc(C(=O)c3ccco3)c3ccccc32)c1C,i,/,/,/,1%,i
Cc1ccccc1C(=O)Nc1nc2nc(-c3ccccc3)cc(=O)n2[nH]1,i,/,/,/,1%,?
COc1ccc(-c2cc(C(=O)N/N=C/c3cccnc3)c3cc(C)cc(C)c3n2)cc1,i,?,16µM*,0%,1%,?
Cc1ccc2[nH]c(=O)c3cc(C(=O)N(C)c4ccc(Br)cc4)sc3c2c1,i,/,/,/,4%,i
Cc1nc2ccc(S(=O)(=O)Nc3cccc(-c4nc5cccnc5s4)c3C)cc2s1,i,6%,11%,-2%,1%,i
CC(=O)N1CCN(C(=O)c2cc(C)nc3ccccc23)CC1,i,-9%,?,4%,0%,i
SMILES,KB-3-1 cytotox,SW480 rereplic,MCF10A rereplic,TSG101-PTAP inh,PINK1 modulator,KB-V1 MDR tox
N#Cc1sc2nc(-c3cccs3)cc(-c3ccccc3)c2c1N,i,-5%,3%,-4%,10%[38.3 µM],i
COc1cccc(CN2CCC2(C)C(=O)Nc2cccc(NS(C)(=O)=O)c2)c1OC (stereo not drawn),i,/,/,/,0%,i
CCOc1ccc(NC(=O)CN(C)C(=O)c2csc3c2CCCC3)cc1OCC,i,-4%,-3%,-2%,1%,15µM*
O=C(Cn1ncc(Cl)c(Cl)c1=O)NCC1CCCCC1,15µM*,?,5.8µM*,-2%,-1%,i
O=C(Cc1ccccc1)Nc1ncnc2c1C(c1ccccc1)c1c(ccc3ccccc13)O2 (stereo not drawn),?,?,?,-2%,0%,18µM*
CCCN1C(=O)/C(=C/c2c(NCCCOC(C)C)nc3c(C)cccn3c2=O)SC1=S,i,-9%,4%,?,9%,i
CN1CCN(C2=Cc3ccccc3Sc3cc(F)c(F)cc32)CC1,?,1%,-14%,-1%,15%,i
O=C(COc1ccc(S(=O)(=O)NC2CCCCC2)cc1)N1CCN(c2ccc(F)cc2)CC1,16µM*,1%,0%,-9%,-1%,?
Cc1ccc(/C=C2/SC(=O)N(CC(=O)N3CCOCC3)C2=O)s1,i,-2%,5%,?,5%,21µM*
Cc1cccc(NC(=O)CNC(=O)Cn2ncc(Cl)c(Cl)c2=O)c1C,?,8.2µM*,5.2µM*,6%,-6%,?
COc1ccccc1-n1c(-c2ccc(F)cc2)coc1=O,i,0%,-9%,0%,0%,i
Fc1ccc(NCc2cccn2-c2nnc(N3CCOCC3)s2)cc1,i,/,/,/,1%,?
CC1=CC(C)(C)N(C(=O)c2ccc(F)cc2)c2cc3c(cc21)OCO3,21µM*,14%,?,-4%,11%,13µM*
Cc1ncc2c(c1CNS(=O)(=O)N(C)C)CCN(C(=O)/C=C/c1ccccc1F)C2,/,/,/,/,0%,/
CC(C)CNS(=O)(=O)c1ccc(CCC(=O)Nc2cc(Cl)ccc2Oc2ccccc2)cc1,?,7.3µM*,16%,1%,-3%,i
O=C(Nc1ccc(-c2nc3ccccc3[nH]2)cc1)c1ccc(C(F)(F)F)cc1,i,/,/,/,/,i
O=C(CSc1nc2ccc([N+](=O)[O-])cc2[nH]1)NC1CCCCC1,?,-5%,6%,-3%,?,i

# Assay outcomes: PubChem, National Center for Advancing Translational Sciences (NCATS)
